# Assay outcomes: PubChem BioAssay, National Center for Advancing Translational Sciences (NCATS)
# Only a selection was taken, and hits are over-represented in it overall.
# NS1 inh: qHTS Assay for Inhibitors of Influenza NS1 Protein Function; Potency, µM (doses to about 46.1 µM); 270,000 tested, 0.4% active; calls by dose curve; further: actives are rising curves; nearly all actives have a fitted effect of over 50% in size
#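 Growth recovery, yeast-based: influenza A NS1 expressed in S. cerevisiae causes slow growth, and suppressors are detected by OD600. The parent strain without NS1 is used as positive control.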
# Cruzain inh noDet: qHTS Assay for Promiscuous and Specific Inhibitors of Cruzain (without detergent); Cruzipain (Trypanosoma cruzi), P25779; 200,000 tested, 2.3% active; AID 1476, 2009; purified cruzain, Z-FR-AMC fluorescence, no detergent; Potency, µM, usual class: inhibitors; further: nearly all actives have a fitted effect of over 40% in size
# Target sequence (P25779 123-467 limits assumed): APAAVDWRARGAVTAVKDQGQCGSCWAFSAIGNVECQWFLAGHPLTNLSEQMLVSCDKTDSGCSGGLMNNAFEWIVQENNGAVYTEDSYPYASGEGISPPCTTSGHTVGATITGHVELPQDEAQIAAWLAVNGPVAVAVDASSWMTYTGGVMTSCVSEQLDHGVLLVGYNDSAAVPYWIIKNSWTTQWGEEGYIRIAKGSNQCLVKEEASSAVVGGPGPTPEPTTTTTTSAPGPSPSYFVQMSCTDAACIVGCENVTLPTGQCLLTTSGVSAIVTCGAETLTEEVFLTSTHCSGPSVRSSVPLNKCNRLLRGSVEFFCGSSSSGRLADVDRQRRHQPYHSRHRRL
#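 Detergent-free condition (0.00005% Triton X-100) in acetate buffer pH 5.5 with DTT. 1.5 nM enzyme and compound were pre-mixed 15 min, then 2 uM Z-FR-AMC substrate added; reaction progress from fluorescence change between first and third reads (60 s).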
# Cruzain Triton: qHTS Assay for Promiscuous and Specific Inhibitors of Cruzain (with detergent) | 200,000 tested, 0.43% active | Cruzipain (Trypanosoma cruzi), P25779 | purified cruzain, Z-FR-AMC fluorescence, 0.01% Triton | Potency, µM, most hits filed as inhibitors; further: nearly all actives have a fitted effect of over 40% in size
#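 Detergent-containing run (0.01% Triton X-100) in acetate buffer pH 5.5 with 5 mM DTT: enzyme at 1.5 nM final, 15 min compound preincubation at room temperature, then 2 uM Z-FR-AMC substrate. Activity taken as 60 s fluorescence increase at 360/450 nm.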
# Numbers stand for hits; 0 = inactive; ? = inconclusive; - = no result given. Unless noted, the call rests on the fitted dose curve; in most records, active means well fitted curve in the direction sought with a large enough effect; inconclusive means small, poorly fitted or top-dose-only effect, or another doubt; inactive means no such curve, though single readings can be large; an effect the other way counts as inactive or inconclusive.
SMILES,NS1 inh,Cruzain inh noDet,Cruzain Triton
Cc1ccc(NS(=O)(=O)c2cc(NC(=O)c3cc4c(s3)CCCC4)ccc2C)c(C)c1,0,32µM,0
Cc1ccnc2nc(C(=O)Nc3ccc4c(c3)OCO4)nn12,0,0,0
Cc1ccc(NC(=O)Cn2cnc3sc(C(=O)O)c(C)c3c2=O)cc1Cl,-,0,0.0063µM
Cc1cc(C)n(C(=O)c2cccc(S(=O)(=O)N3CCCCC3)c2)n1,0,-,-
Cc1ccccc1CN1c2ccccc2-c2nc(SCC(=O)NCc3ccccc3)ncc2S1(=O)=O,-,0,0
COc1cc(/C=C(\C#N)c2nc3ccccc3[nH]2)cc(Br)c1OCc1ccc(F)cc1,0,25µM,0
Cc1[nH]n(C(N)=S)c(=O)c1N=Nc1ccc([N+](=O)[O-])cc1Cl,0,-,-
COc1ccc(C(=O)N2c3ccccc3C=CC2C#N)cc1 (stereo not given),0,0,0
O=C(CN(c1cccc(C(F)(F)F)c1)S(=O)(=O)c1ccc(Cl)c([N+](=O)[O-])c1)NCc1ccccc1Cl,0,25µM,0
COc1ccc(Nc2oc(COc3ccccc3F)nc2C#N)cc1,0,25.1µM,0
COc1ccc(C)cc1NC(=O)c1cc2c(s1)-c1ccccc1SC2,-,15.8µM,0
COc1ccc(-c2cc(-c3ccccc3)nc(SCC(=O)Nc3nccs3)c2C#N)cc1,0,7.94µM,0
NC(=O)N[C@H]1NC(=O)NC1=O,-,0,0
O=C1NC(=O)c2c1c1c3ccccc3[nH]c1c1[nH]c3ccccc3c21,-,8.9µM,0
CCN1CCc2nc(NC(=O)C(c3ccccc3)c3ccccc3)sc2C1,0,0,0
CC1C(=O)N2CCCc3cc(S(=O)(=O)NCc4ccc(Cl)cc4)cc1c32 (stereo not given),0,-,-
O=C(Cn1c(=O)n(-c2ccc(F)c(Cl)c2)c(=O)c2sc3ccccc3c21)NC1CCCC1,-,0,0
COc1cc(NC(=O)COC(=O)C2CC2)c(C)cc1[N+](=O)[O-],0,0,0
Cc1cc(=O)[nH]c(SCC(=O)NN(c2ccccc2)c2ccccc2)n1,0,-,-
Cc1ccc(C)c(CN2C(=O)C3CCCN3c3ccc(C#N)cc32)c1 (stereo not given),0,16µM,0
Cc1cc(C)cc(-c2cc3c(c(-c4c(O)c(-c5cc(C)cc(C)c5)cc5c4CCCC5)c2O)CCCC3)c1,-,16µM,0
Nc1nc(SCC(=O)Nc2ccc(C(F)(F)F)cc2)[nH]c(=O)c1NC(=O)c1ccc(F)c(F)c1,0,-,-
O=c1[nH]c(/C(Cl)=C/c2cccc(C(F)(F)F)c2)nc2cc(Cl)ccc12,0,3.2µM,0
COC(=O)CSc1nc(N2CCOCC2)c2c(c1C#N)CC(C)(C)OC2,0,-,-
Cc1ccc(C)c(OCc2cc(C(=O)N3CC[C@H](O)C3)no2)c1,0,-,-
SMILES,NS1 inh,Cruzain inh noDet,Cruzain Triton
O=C(NC1CCCCCC1)C1c2ccccc2C(=O)N1Cc1ccco1 (stereo not given),0,0,0
COc1ccc(/C=N/NC(=S)Nc2ccccc2)cc1COc1ccc(Br)cc1,0,-,-
COc1cccc(C(C(=O)NC2CCCCC2)N(C(=O)c2cccs2)c2ccc3c(c2)OCO3)c1 (stereo not given),0,0,0
COc1ccc(-n2cnnc2SCC(=O)Nc2cc(S(=O)(=O)N3CCCCC3)ccc2C)cc1,0,0,0
Cc1nc2c(C(=O)NCc3ccc4c(c3)OCO4)cnn2c(C)c1Cc1ccc(F)cc1Cl,?,15.8µM,0
COC(=O)c1ccc(OCC(=O)Nc2nn(-c3ccccc3)nc2C(N)=O)cc1,0,0,0
CCN(CC)S(=O)(=O)c1ccc(C(=O)NCCSc2c(-c3ccccc3)[nH]c3ccccc23)cc1,-,?,0
c1ccc2[nH]c(CSc3nc4ccccc4o3)nc2c1,0,13µM,0
OCCN(CCO)c1ccc2ccccc2c1,0,-,-
CN(C)C(=O)c1ccc(Nc2nc(-c3cccs3)nc3ccccc23)cc1,0,-,-
CCOc1ccccc1C(=O)Nc1ccc(C(=O)c2ccccc2)cc1,0,-,-
Cc1ccc(S(=O)(=O)Oc2ccccc2/C=N/NC(N)=S)cc1,0,?,7.08µM
CCOc1ccc(S(=O)(=O)N2CCOCC2)c2ccccc12,0,-,-
COCc1ccc(O)c2ncccc12,0,0,0
Cc1cccc(N2CN(Cc3cccnc3)CNC2=S)c1C,0,0,0
O=C(Nc1ccc(O)c(-c2nc3ccccc3o2)c1)c1ccco1,-,0,0
CCCCN(CCCC)CC(O)Cn1cc(/C=C/C(=O)c2ccccc2)c2ccccc21 (stereo not given),-,0,0
COc1ccc(N=Cc2ccc(-c3ccccc3)o2)cc1,0,-,-
CCOc1ccc(C(=O)/C=C/c2cn(CC(O)CN3CCc4ccccc43)c3ccccc23)cc1 (stereo not given),-,6.31µM,0
CCCCN(C(=O)CNC(=O)c1ccco1)C(C(=O)NC1CCCC1)c1ccc(OC)cc1 (stereo not given),0,0,0
Cc1ccc(CNC(=O)C(C)n2nc(C)c3sc4ccccc4c3c2=O)cc1 (stereo not given),-,3.98µM,0
Oc1cccc(Nc2nc(NCC3CCCO3)c3ccccc3n2)c1 (stereo not given),0,13µM,18µM
CCOCCCNC(=O)C(NC(=O)c1ccc(NC(C)=O)cc1)c1ccc(Cl)cc1 (stereo not given),0,0,0
O=C(NC1CCCCC1)c1ccc(CS(=O)(=O)Cc2ccccc2F)o1,?,0,0
Cc1ccc(CNc2ncnc3c2cnn3-c2ccccc2)cc1,0,25µM,0
SMILES,NS1 inh,Cruzain inh noDet,Cruzain Triton
Cc1c(NC(=O)C(=O)/C=C(/O)c2ccccc2)c(=O)n(-c2ccccc2)n1C,0,0,0
O=C1C2C3C=CC(C3)C2C(=O)N1CCC(=O)N1CCc2ccccc21 (stereo not given),0,0,0
CC(C)CC(=O)NC(=S)Nc1ccc(N2CCOCC2)c(Cl)c1,0,-,-
Cc1ccc(S(=O)(=O)Oc2ccc(N=Nc3ccc(-c4ccc(N=Nc5c(O)ccc6cc(S(=O)(=O)O)cc(S(=O)(=O)O)c56)c(C)c4)cc3C)cc2)cc1,-,?,13µM
COc1cc(-c2nc3sccn3c2Nc2cccc(C)c2)ccc1O,-,0,0
Oc1ccc(N=C/C=C/c2cccc(Br)c2)cc1-c1nc2ccccc2s1,0,20µM,0
